NPSR antagonist = neuropeptide S receptor (human) antagonism, cAMP; Q6W5P4; CHO-NPSR cells, cAMP TR-FRET, antagonist mode; Potency, µM (series often up to 38.3 µM), for the others: at the top dose activity change, negative = inhibition, usual class: inhibitors; hit rate 1% among 220,000; AID 1461; further: nearly all actives have a fitted effect of over 50% in size
B2AR arrestin = beta2AR (human) beta-arrestin recruitment activity. beta-arrestin recruitment to beta2AR, cell-based reporter. P07550. hit rate 0.02% among 330,000. Potency, µM (titrated, usually from 46.1 µM), without a hit: top-dose activation, hits mostly activators;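 further: 0% = DMSO controls and full agonism = EC100 isoproterenol or metaproterenol; nearly all actives have a fitted effect of over 65% in size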
Target sequence (P07550 whole entry, looked up): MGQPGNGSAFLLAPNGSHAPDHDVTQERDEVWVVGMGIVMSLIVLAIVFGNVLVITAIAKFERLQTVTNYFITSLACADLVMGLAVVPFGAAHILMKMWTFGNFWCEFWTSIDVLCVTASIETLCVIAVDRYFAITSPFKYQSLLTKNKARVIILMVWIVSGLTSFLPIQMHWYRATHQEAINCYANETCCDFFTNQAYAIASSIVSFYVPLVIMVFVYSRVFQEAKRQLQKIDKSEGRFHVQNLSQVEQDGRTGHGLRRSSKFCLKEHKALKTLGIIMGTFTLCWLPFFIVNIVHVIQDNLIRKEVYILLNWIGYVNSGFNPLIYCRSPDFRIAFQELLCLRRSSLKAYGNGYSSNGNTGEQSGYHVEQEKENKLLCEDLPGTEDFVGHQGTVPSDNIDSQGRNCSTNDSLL
RORgamma inh = inhibitors of mouse ROR gamma transcriptional activity | Drosophila S2 Gal4-RORgamma UAS-luciferase reporter, 20 h | Potency, µM (titrated, usually from 53.6 µM), for the others: at the top dose activity change, negative = inhibition, most hits filed as inhibitors | hit rate 5.4% among 310,000 | AID 2551; further: nearly all actives have a fitted effect of over 60% in size
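Using a luciferase readout, inhibitors were identified by reduced reporter activity in Drosophila cells coexpressing a copper-inducible Gal4–ROR gamma fusion and UAS-driven Photinus luciferase, incubated 20 hr after 700 uM copper sulfate.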
Gal4-VP16 FLuc = Gal4-VP16 reporter inhibition counter-screen | hit rate 3.5% among 310,000 | Potency, µM (top dose mostly 53.6 µM), for the others: at the highest dose activity, negative = inhibition, hits mostly inhibitors | Drosophila S2 Gal4-VP16 UAS-luciferase, luminescence, 20 h;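 further: Gal4-VP16 expression switched on by copper sulfate through the metallothionein promoter; nearly all actives have a fitted effect of over 50% in size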
The depositor's hits bear a star; ? = inconclusive; · = no result shown; ! = a repeat was not active; [ ] = another dose, or the depositor's remark. Hits are enriched below; roughly 5.7% of the tested compounds scored in any of these assays. The call rests on the fitted dose curve; in most records, active means well fitted curve in the direction sought with a large enough effect; inconclusive means small, poorly fitted or top-dose-only effect, or another doubt; inactive means no such curve, though single readings can be large; an effect the other way counts as inactive or inconclusive. Unless noted, on the % scale 0 is the no-effect control and ±100 the full control effect; potency means the concentration at half of the fitted maximal effect.

SMILES | NPSR antagonist | B2AR arrestin | RORgamma inh | Gal4-VP16 FLuc
O=C(CNc1ccc(Cl)cc1)NNC(=S)NCc1ccccc1 | 16% | -1% | 10µM* | ?
S=C(NCCc1ccccc1)NC1CCC(NC(=S)NCCc2ccccc2)CC1 (stereo unspecified) | -6% | 0% | -3% | 0%
Cc1nc(NC(=O)CSc2nc3cccnc3n2C2CCCCC2)sc1C | -4%[46.1 µM] | 0% | -7% | ?
CCOc1cc2[nH]c(=S)n(CC3CCCN3CC)c(=O)c2cc1OCC (stereo unspecified) | -9%[46.1 µM] | 0% | 10µM* | 3%
O=C(Oc1c(Cl)cc(Cl)c2cccnc12)c1cccs1 | -4%[46.1 µM] | ? | 0.63µM* | 1µM*
Cc1nn(CCc2nn[nH]n2)c2nc(-c3ccc(C4CCCCC4)cc3)cc(C(F)(F)F)c12 | 13µM* | 3% | 8% | 2%
CC(C)c1ccc(C(N)=S)cc1 | -5% | 0% | 4µM* | 18µM*
C/C(=N\NC(=O)c1cccc(C)c1O)c1ccc(NC(=O)Cc2ccccc2)cc1 | · | 0% | 11µM* | ?
C[C@H](NC(=O)c1nc[nH]c1C(=O)N[C@@H](C)C(=O)OCc1ccccc1)C(=O)OCc1ccccc1 | · | 0% | 13µM* | ?
COC(=O)CSc1ncccc1-c1nc2ccccc2[nH]1 | ? | 0% | 13% | 4%
COc1cc(C(=O)Nc2ccc3nc(N4CCN(C)CC4)cc(C)c3c2)cc(OC)c1OC | · | 0% | ? | -3%
C/C(=N\NC(=O)C1COc2ccccc2O1)c1ccccn1 (stereo unspecified) | 11% | 0% | 1.8µM* | 2.8µM*
C=CCn1c(SCc2ccc(C(=O)O)cc2)nc2sc(C)c(C)c2c1=O | -25% | 0% | 4µM* | 7.1µM*
CC(=O)N1CC[n+]2c(-c3ccc(Cl)cc3Cl)csc21 | 4% | 0% | -29% | ?
CC1=NN(c2cccc(C(=O)O)c2)C(=O)/C1=C\C=C/c1ccccc1 | 7.9µM* | 5% | 1.1µM* | 3.5µM*
CCOc1ccc(C2C(C#N)=C(N)SC(N)=C2C#N)cc1OCC | 8%[46.1 µM] | 0% | -28% | 7.9µM*
CN1CCN(c2ncc3nc(-c4ccccc4)c(=O)n(Cc4cccs4)c3n2)CC1 | · | · | -4% | -1%
O=C(NC12CC3CC(CC(C3)C1)C2)N(Cc1ccccc1)Cc1ccncc1 | -42% | 0% | -2% | 4%
COCC(=O)Nc1sc2c(c1C(=O)OC)CCCC2 | 1%[46.1 µM] | 0% | 36% | -13%
O[C@@](CCN1CCCCC1)(c1ccccc1)C1CCCCC1 | · | · | 16%[16.9 µM] | 3%[17 µM]
C/C(=N\NC(=O)CNC(=O)c1cccc(F)c1)c1ccc2ccccc2c1 | · | -1% | 3% | -1%
Cc1cnn(CCC(=O)NNC(=S)Nc2ccc(F)cc2)c1 | 4%[46.1 µM] | 0% | 0.45µM* | 2.8µM*
O=C1CCc2cc(S(=O)(=O)NC(Cc3ccccc3)C(=O)NCC3CCCO3)ccc2N1 (stereo unspecified) | -1%[46.1 µM] | 0% | 7.9µM* | -13%
COC(=O)CNC(=O)COC(=O)Cc1ccc(Cl)cc1 | 3% | -1% | -7% | -9%
COC(=O)C1=Cc2cc(OC)cc([N+](=O)[O-])c2OC1N1CCOCC1 (stereo unspecified) | · | 0% | 5% | 3%
SMILES | NPSR antagonist | B2AR arrestin | RORgamma inh | Gal4-VP16 FLuc
Cc1cc(=O)oc2cc(O[C@@H]3O[C@H](C(=O)O)[C@@H](O)[C@H](O)[C@H]3O)ccc12 | · | · | 14% | -1%
COC(CNC(=O)c1ccc2c(=O)n(Cc3ccc(Cl)cc3)c(=S)[nH]c2c1)OC | · | 0% | ? | -29%
Cc1c(C(=O)Nc2ccncc2)sc2nc(-c3ccc(F)cc3)cn12 | ? | 0% | ? | ?
O=C(CCCN1C(=O)/C(=C/c2ccccc2Cl)SC1=S)Nc1cccnc1 | · | 0% | 0.22µM* | -101%
COc1cccc(/C=C/C2=CC3(C)CC2(C)C(c2cccc(OC)c2)CC3=O)c1 (stereo unspecified) | · | · | 2%[10 µM] | 5%[10 µM]
O=S(=O)(NCC1CCCN(Cc2ccccc2O)C1)c1cccc2cccnc12 (stereo unspecified) | · | 0% | 0% | 3%
Cc1ccc(/C=N/Nc2cccc3cccnc23)c(O)c1 | -13%[46.1 µM] | 0% | 10µM* | ?
Cc1c(F)c(N2CCNC(C)C2)cc2c1c(=O)c(C(=O)O)cn2C1CC1 (stereo unspecified) | · | · | 8% | 1%
CC(C)[C@H](NC(=O)c1ccco1)C(=O)NC12CC3CC(CC(C3)C1)C2 | -6% | 0% | -1% | -1%
CC(C)Nc1nc(NC(N)=S)nc(NC(C)(C)C)n1 | 15% | 0% | 11µM* | ?
O=C(O)C1CC=CCC1C(=O)N1CCN(c2nc(-c3ccccc3)c3ccccc3n2)CC1 (stereo unspecified) | -9%[46.1 µM] | 0% | 12% | 4%
CCCc1nc2ccccc2c(=O)n1/N=C/c1ccccc1O | 8%[46.1 µM] | 0% | 2.5µM* | 10µM*
Cc1ccc(S(=O)(=O)/C=C2\NC(=O)CS2)cc1 | -12%[46.1 µM] | 3% | ? | -5%
CCOC(=O)SC1=N/C(=C\c2ccc(N(C)C)cc2)C(=O)S1 | -10%[46.1 µM] | 0% | 13µM* | ?
COc1cc(/C=C/c2ccc3cccc(OC)c3n2)c(O)c([N+](=O)[O-])c1 | -18% | 0% | -35% | -3%
COC(=O)c1sc(NC(=S)NC(=O)c2ccccc2F)nc1C | 13µM* | 0% | 21% | -22%
COc1ccc(CNC(=S)Nc2ccc(OC)cc2)cc1 | -2% | -3% | 10µM* | ?
CCCn1c(C2CCCN2c2nc(-c3cccc(Br)c3)cs2)nc2ccccc21 (stereo unspecified) | · | 0% | 2.5µM* | ?
O=C(O)c1cccc(NC2=C(Cl)C(=O)c3ccccc3C2=O)c1 | ? | -1% | 11µM* | ?
C=CCOC(=O)C(C(C)=O)C(NC(=O)OC)c1cccs1 (stereo unspecified) | · | · | 11%[10 µM] | -8%[10 µM]
COc1cc2[nH]c(=S)nc(NCC3CCCO3)c2cc1OC (stereo unspecified) | 2%[46.1 µM] | -1% | -22% | 11%
COc1ccc(/C=C/c2ccccc2)cc1C1C2C=CCCC2(C)C(=O)N1Cc1ccccc1 (stereo unspecified) | · | · | 21% | 8%
COc1ccc(C(=O)Nc2cc(C)nn2-c2nc3ccccc3[nH]2)c(OC)c1 | -30% | -1% | 2.2µM* | 4µM*
O=C(CNC(=O)c1cccc(Br)c1)N/N=C/c1cc(Br)cc(Br)c1O | -30% | 0% | 2.5µM* | 13µM*
O=C(NC(=S)NCc1ccncc1)c1ccccc1 | 15% | -1% | 2% | -2%
SMILES | NPSR antagonist | B2AR arrestin | RORgamma inh | Gal4-VP16 FLuc
Cc1c(C)c2c(c(C)c1OC(=O)c1cccnc1)CC[C@@](C)(CCC[C@H](C)CCC[C@H](C)CCCC(C)C)O2 | · | · | 1% | -1%
Cc1ccc(OCC(=O)NNC(=O)c2ccc(NC(=O)C3CC3)cc2)c(C)c1 | · | 0% | ? | -1%
Cc1cc(C(=O)N/N=C/c2ccc([N+](=O)[O-])cc2)c2ccccc2n1 | -3% | -1% | ? | -2%
Cc1ccc(/C=N/Nc2ccccn2)s1 | · | 1% | ? | 11µM*
CCC(C)NC(=S)Nc1ccc2nc(N3CCN(CC)CC3)cc(C)c2c1 (stereo unspecified) | 8% | -1% | ? | 18%
O=C(Nc1ccc(N2CCOCC2)cc1)c1cnsn1 | -10%[46.1 µM] | -2% | 2µM* | 1.8µM*
